An excerpt weighted towards active compounds, which were near 11% of everything screened.
Tau ThT inhib: inhibitors of human tau fibril formation, thioflavin T binding | recombinant tau K18 P301L, heparin-induced fibrillization, ThT fluorescence | hit rate 2.1% among 270,000 | P10636 | Potency, µM (top dose mostly 57.4 µM), without a hit: top-dose activity, negative = inhibition, most hits filed as inhibitors | AID 1460; further: potency means the concentration at half of the fitted maximal effect; nearly all actives have a fitted effect of over 55% in size
Target sequence (P10636 561-689 P618L limits assumed): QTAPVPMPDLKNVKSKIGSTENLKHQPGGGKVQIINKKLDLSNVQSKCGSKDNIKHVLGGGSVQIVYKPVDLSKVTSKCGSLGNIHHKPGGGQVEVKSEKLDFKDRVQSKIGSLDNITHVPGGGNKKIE
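In this qHTS, human K18 P301L tau is incubated with compound and heparin for 6 hr at 37 C, and Thioflavin T fluorescence then reports fibril load.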
Sfp inh: blocks B. subtilis Sfp PPTase activity | Q9F4F7 | Biochemical Sfp PPTase activity, qHTS | Potency, µM, for inactives: largest response in the series, negative = inhibition, usual class: inhibitors | hit rate 3.5% among 310,000 | AID 1490;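 further: the enzyme is Sfp with the accession as filed and its product quenches rhodamine fluorescence; potency means the concentration at half of the fitted maximal effect; 0% = enzyme reaction without inhibitor and -100% = no enzyme wells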
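Fluorescence-quenching assay with 15 nM Sfp, 5 uM rhodamine-CoA and 12.5 uM BHQ-2-labelled ybbR peptide in pH 7.6 Hepes/MgCl2 buffer. Enzyme was pre-incubated with compound for 15 min at room temperature. Rate was taken from the 30-min fluorescence change (525/598 nm).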
Tau fluor cs: counter-screen for tau fibril formation inhibitors. tau K18 P301L Alexa594 fluorescence, heparin fibrillization. Potency, µM (doses to about 57.7 µM), for the others: at the top dose activity change, negative = decrease. hit rate 0.93% among 280,000. AID 1463; further: potency means the concentration at half of the fitted maximal effect; nearly all actives have a fitted effect of over 55% in size
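Human tau K18 P301L (15 uM unlabeled, 0.24 uM Alexa 594-labeled) in 100 mM sodium acetate pH 7 with 20 uM heparin, 6 hr at 37 C. ThT 30 uM added, 1 hr ambient; Alexa 594 FP and total fluorescence read at 555/632 nm.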
Tau FP inhib: inhibitors of human tau fibril formation; K18 P301L tau heparin fibrillization, Alexa594 FP, 6 h; AID 1468; hit rate 0.39% among 280,000; P10636; Potency, µM (top dose mostly 57.7 µM), without a hit: at the highest dose activity, negative = inhibition, actives largely listed as inhibitors; further: potency means the concentration at half of the fitted maximal effect; nearly all actives have a fitted effect of over 55% in size
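Quantitative HTS format: compounds meet 15 uM recombinant K18 P301L tau and Alexa 594-tau tracer in 100 mM sodium acetate pH 7; 20 uM heparin triggers fibrillization at 37 C over 6 hr; FP gives the signal.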
Coupling enz: counter-screen for Giardia aldolase inhibitors: coupling enzyme system. coupling enzyme system counterscreen, AmpLite Red fluorescence. activity change, negative = inhibition, % at 58.2 µM, hits read low. hit rate 0.67% among 290,000. AID 2472; in the data active means activity change below about -30%
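Activity here indicates interference with the coupling reaction, not aldolase inhibition. Compounds at 57.5 uM final met coupling enzymes for 10 min at RT; substrate and AmpLite Red detection followed, with a 525/598 nm fluorescence read after 20 min.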
G9a block: G9a (human) methyltransferase inhibition; Q96KQ7; G9a H3K9 monomethylation, AlphaScreen, 2 h; Potency, µM (highest dose often 102 µM), for inactives: top-dose activity, negative = inhibition, usual class: inhibitors; hit rate 8.8% among 350,000; further: potency means the concentration at half of the fitted maximal effect; nearly all actives have a fitted effect of over 75% in size
Target sequence (Q96KQ7 913-1193 limits assumed): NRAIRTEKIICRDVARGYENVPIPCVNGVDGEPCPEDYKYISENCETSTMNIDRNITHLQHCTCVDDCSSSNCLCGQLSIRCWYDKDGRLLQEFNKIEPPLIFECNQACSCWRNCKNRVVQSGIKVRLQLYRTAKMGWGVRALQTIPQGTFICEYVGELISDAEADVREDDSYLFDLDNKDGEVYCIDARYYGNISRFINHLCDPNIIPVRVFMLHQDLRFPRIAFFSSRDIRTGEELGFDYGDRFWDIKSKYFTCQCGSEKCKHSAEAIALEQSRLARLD
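Quantitative HTS format: methyltransferase activity on a biotin-tagged H3K9 peptide is measured by AlphaScreen, using a rabbit anti-monomethyl-H3K9 antibody with streptavidin donor and anti-IgG acceptor beads. Final levels are 20 nM enzyme, 500 nM peptide, 20 uM SAM; 2 h RT.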
* hit, by the source's call; ? = inconclusive; . = not tested or not shown; [ ] = remark or other dose. Unless noted, the call rests on the fitted dose curve; in most records, active means well fitted curve in the direction sought with a large enough effect; inconclusive means small, poorly fitted or top-dose-only effect, or another doubt; inactive means no such curve, though single readings can be large; an effect the other way counts as inactive or inconclusive. Unless noted, on the % scale 0 is the no-effect control and ±100 the full control effect.

SMILES	Tau ThT inhib	Sfp inh	Tau fluor cs	Tau FP inhib	Coupling enz	G9a block
Cc1c2cnn(CC(=O)NCc3ccc(F)cc3)c(=O)c2c(C)n1Cc1ccccc1Cl	-1.3%	.	-10.9%	-1.9%	.	3.1%[59 µM]
Cc1cc(=O)[nH]c(SCC(=O)Nc2ccccc2C#N)c1C#N	-14.1%	31.6µM*	-8.0%	-0.1%	12.2	?
O=C(COC(=O)C1CCN(c2ccc(C(F)(F)F)cn2)CC1)Nc1ccc(Cl)cc1	.	.	.	.	.	7.4%[0.501 µM]
COc1ccccc1/C=C1\SC(=S)N(N2C(=O)CCCC2=O)C1=O	?	0.6%	?	1.5%	-2.1	20µM*
COc1ccc(C(=O)Oc2c(Sc3ccc(C)cc3)c(C)nn2C(C)(C)C)c(OC)c1	-14.4%	.	-14.4%	-5.4%	.	-12.2%[59 µM]
CN1C(=O)Cc2cc(S(=O)(=O)Nc3ccc(N4CCOCC4)cc3)ccc21	.	2.3%	.	.	2.1	79.4µM*
CCCn1c(N)c(N(CCOC)C(=O)c2ccc(N(C)S(=O)(=O)c3ccc(C)cc3)cc2)c(=O)[nH]c1=O	.	.	.	.	.	1µM*
CC1=C(C(=O)Nc2ccc(C)cc2C)C(c2ccccc2C)n2ncnc2N1 (centres undefined)	2.6%	.	1.4%	1.2%	.	8.6%[59 µM]
S=C(NCc1ccccc1)NC1CCSc2ccccc21 (centres undefined)	.	5.6%	.	.	.	.
COc1cccc(Cn2c(=O)c(-c3cccc(C#N)c3)nc3cnc(Nc4ccccc4)nc32)c1	.	14.9%	.	.	2.4	3.6%[12.7 µM]
COc1ccccc1CNC(=O)Cn1ccsc1=N	.	-10.8%	.	.	1.1	.
Clc1ccc(C(c2ccccc2)N2CCN(c3ccccn3)CC2)cc1 (centres undefined)	-12.3%	-1.5%	-9.3%	-4.2%	-6.8	29.0%
Cc1cc(/C=N/NC(N)=S)c(C)n1-c1ccc(Cl)cc1	?	-10.3%	?	-12.2%	-6.6	-6.6%[59 µM]
Cc1ccc2c(c1)cc(C(=O)N[C@@H](Cc1ccccc1)C(=O)O)n2C	.	21.3%	.	.	8.2	23.4%
CCC(C(=O)OC)n1nnc2sc(-c3ccccc3)cc2c1=O (centres undefined)	?	.	?	7.9%	.	13.9%[59 µM]
O=[N+]([O-])c1ccc(N/N=C2/CCCCC2c2ccccn2)cc1 (centres undefined)	?	-15.4%	?	1.5%	-5.0	31.6µM*
O=C(CN1CCN(c2ccccn2)CC1)Nc1ccccc1	6.7%	-12.8%	5.9%	4.1%	1.6	?
Cc1ccc(CNC(=O)CCCc2cn(C)c3ccccc23)cc1	.	6.8%	.	.	-2.2	-1.0%
CN(c1ccccc1)S(=O)(=O)c1cccc(C(=O)Nc2ccc(N3CCOCC3)cc2)c1	.	.	.	.	.	56.2µM*
CCOC(=O)N1CCC(NC(=O)c2ccc3c(Cl)c4c(nc3c2)CCCC4)CC1	0.9%	25.1µM*	-5.8%	-2.1%	2.2	-25.3%
O=[N+]([O-])c1cccc(/C=N/n2cnnc2)c1O	15.8µM*	-17.6%	-4.7%	-12.4%	-0.2	14.7%[59 µM]
CC(C)(C)c1cc(/C=C2\NC(=O)NC2=O)cc(C(C)(C)C)c1O	.	2.9%	.	.	-1.4	?
O=C(COC(=O)CCc1nc2ccccc2s1)Nc1ccc(S(=O)(=O)N2CCOCC2)cc1	-7.2%	9.4%	-28.7%	-5.5%	0.2	56.2µM*
Fc1cnc(N/N=C/c2ccc(-c3ccc(Br)cc3)o2)nc1N1CCOCC1	10µM*	5.0%	12.6µM*[quencher]	-5.0%	-3.0	-31.5%
COc1ccc([C@]23Cc4cc(OC)c(OC)cc4C(O2)c2c(cc(C)n(Cc4ccccc4)c2=O)O3)cc1	.	-9.2%	.	.	-1.3	-4.2%[2.33 µM]
SMILES	Tau ThT inhib	Sfp inh	Tau fluor cs	Tau FP inhib	Coupling enz	G9a block
Clc1ccc(/C=N/c2c(-c3ccc(Cl)cc3)nc3n2CCS3)cc1	?	8.8%	?	14.7%	0.1	35.5µM*
CC(C)c1ccc(Nc2ncnc3onc(-c4ccc(F)cc4)c23)cc1	-1.8%	.	-19.1%	-6.9%	.	17.6%[59 µM]
Cc1sc(-c2ccccn2)nc1OC(=O)c1ccc(F)cc1F	?	15.8µM*	-14.7%	?	0.5	10µM*
Cc1cnc(NC(=O)CCCc2nc3ccccc3s2)s1	-8.2%	39.8µM*	-11.1%	-6.1%	-0.1	35.5µM*
C/C(N)=C(/C#N)C(=O)CSc1nnc(Nc2c(C)cccc2C)s1	?	4.9%	-16.6%	2.1%	0.1	31.6µM*
CCOc1cc(/C=C2/NC(=O)NC2=O)cc(Br)c1OCc1ccc(C(=O)O)cc1	-17.8%	8.5%	-12.6%	-11.1%	14.5	44.7µM*
CC1=CC(C)(C)Nc2ccc(OS(=O)(=O)c3ccc(C)cc3)cc21	8.91µM*	-5.6%	5.01µM*[quencher]	?	-8.6	12.6µM*
Cc1ccc(N2C(=O)CC(Sc3ccccc3C(=O)O)C2=O)cc1C (centres undefined)	-15.3%	50.1µM*	-1.2%	-2.4%	2.5	1.58µM*
COc1ccc(C(=O)Oc2ccc(C(=S)N3CCOCC3)cc2)cc1	?	22.4µM*	-25.1%	?	0.8	.
Cc1cc(NC(=O)C2CCN(S(=O)(=O)c3ccc(Br)s3)CC2)ccc1Br	8.9%	.	-25.2%	-10.9%	.	7.4%[59 µM]
CC(C)Cc1ccc(C(C)C(=O)OCC(=O)c2c[nH]c3ccccc23)cc1 (centres undefined)	-14.3%	41.5%	?	22.4µM*	0.5	9.9%[59 µM]
CCOc1ccc(-c2nc(S(=O)(=O)c3ccccc3)c(NC)o2)cc1	.	12.6%	.	.	.	53.1%
S=c1nc(-c2ccco2)[nH][nH]1	-6.6%	28.2µM*	-10.5%	-1.6%	1.0	1.78µM*
Cc1ccc(-n2nc(C)c3c(C)cc(=O)n(CC(=O)NCc4ccc(OC(C)C)cc4)c32)cc1	-2.4%	.	-3.9%	-1.2%	.	22.5%[59 µM]
C=CCC1(CC=C)CCCN1Cc1nc(COc2ccccc2)no1	?	15.9%	-18.0%	5.9%	-1.1	?
CCc1ccc(OCCCCN(C)Cc2ccccc2)cc1	.	-8.5%	.	.	1.3	.
Cc1cc(C)cc(NC(=O)C2CCCN(C(=O)c3cnn(-c4ccccc4)c3-n3cccc3)C2)c1 (centres undefined)	?	.	-17.6%	-2.5%	.	-2.0%[59 µM]
COc1ccc(-c2cnnc(N/N=C/c3ccc(O)c(O)c3)n2)cc1	2.51µM*	-25.2%	?	?	-2.2	-7.7%
CN(C)CCCn1c(SCc2c(Cl)cccc2Cl)nnc1-c1ccncc1	.	-17.3%	.	.	-0.9	10µM*
COCCn1c(=NC(=O)c2cc(Cl)sc2Cl)sc2cc(S(N)(=O)=O)ccc21	11.2%	10.9%	-12.8%	?	1.8	28.2µM*
COc1ccccc1NC(=O)c1c(C)cc(C)nc1SCC(=O)Nc1cccc(C)c1	?	.	-16.9%	-2.7%	.	-24.8%[59 µM]
COc1ccc(-c2nsc(NC(=O)c3oc4cc(C)c(C)cc4c3C)n2)cc1	?	.	-5.9%	?	.	-27.2%[59 µM]
